Assay results published in ChEMBL document CHEMBL3988442, “University of Dundee, Small-Polar-MMV Screening Library” (2021).
Screen size: about 48,000 compounds; about 13,000 (27%) showed an effect of 50% or more. The list shows a part of the results.

Test system: Wolbachia pipientis
Test: Anti-Wolbachia Cell-Based Screen
Type: functional
Set-up: scale not given: in the data most compounds retested in dose-response had high values
Details: 5 µM

| Structure (SMILES) | Percent Effect [%] |
| --- | --- |
| Cn1ccnc1COc1ccc(CSc2nnnn2C2CC2)cc1 | -14.27 |
| Cc1ccc(CNC(=O)Nc2cc(C(F)(F)F)c[nH]c2=O)cn1 | 3.357 |
| COc1ccc(C)c(NC(=O)NCc2cccc(N(C)C)n2)c1 | -15.2 |
| O=C(Nc1cnccn1)[C@H]1COC[C@H]2CN(C3CCCC3)C[C@H]21.O=C(O)C(F)(F)F | 12.06 |
| O=C(c1ccncc1)N1CCc2onc(CN3CCCC3)c2C1 | -9.45 |
| COc1cccc(C(=O)NCc2ccccc2S(=O)(=O)N(C)C)c1 | 16.54 |
| CCN(C1CCN(c2cccc(F)c2C(C)=O)CC1)S(C)(=O)=O | -1.557 |
| CCOC(=O)N1CCN(Cc2ccc(OCc3nccn3C)cc2)CC1 | 3.799 |
| CC(C)c1cnc(CN(C)C2CCN(CCn3cc(C#N)cn3)C2)o1 (stereo not drawn) | 95.34 |
| CCn1c(CC2CCN(C(=O)c3cc(CC(C)C)on3)CC2)n[nH]c1=O | 3.496 |
| Br.Cc1ccccc1OC1CCN(CC(=O)Nc2ccn(C)n2)CC1 | 95.2 |
| C[C@@H]1CN(Cc2ccc(C(F)(F)F)cc2F)CC[C@]1(C)O | -2.035 |
| Cc1c[nH]nc1C1CN(c2cnccn2)CCO1 (stereo not drawn) | 155.2 |
| CCn1cc(C(=O)N(C)Cc2c(F)cccc2Cl)cn1 | 10.91 |
| CCn1c(CN(C)CC(=O)N(C)C)nc2c(F)cccc21 | -12.46 |
| Fc1cnc(N2C[C@@H]3C[C@@H](c4nc(C5CC5)cs4)O[C@@H]3C2)nc1.O=C(O)C(F)(F)F | 94.12 |
| Cc1ccc2c(C)c(C(=O)NCc3csc(N)n3)oc2c1 | 24.68 |
| Cc1nn(C)c(Cl)c1C1CCCN1CCc1ccccn1 (stereo not drawn) | 5.429 |
| CNC(=O)[C@@H]1[C@@H](c2ccccc2)CN2CCN(Cc3ccco3)C[C@H]12 | 101.4 |
| CCN1C[C@@H]2CN(C(=O)C3CC=CC3)C[C@@H]2C1=O | 14.39 |
| c1[nH]c(CC2CCCC2)nc1CN1CCCC2(CCOC2)C1 (stereo not drawn) | -3.102 |
| CCN(CC)C(=O)Nc1cc2c(cc1SC)OCCO2 | 7.32 |
| Cc1noc(C)c1CS(=O)(=O)CC(=O)NCCc1ccccc1 | -9.569 |
| CCCC(=O)N(C)Cc1cccc(OC(C)C)c1 | 0.3075 |
| CCN(C(=O)c1ccc2nnc(C3CCN(S(C)(=O)=O)C3)n2c1)C(C)C (stereo not drawn) | -8.044 |
| CCc1nnc2ccc(NCC3(N4CCCCC4)CCOCC3)nn12 | -22.71 |

| Structure (SMILES) | Percent Effect [%] |
| --- | --- |
| CC(C)[C@@H]1CN(Cc2cnc3c(S(C)(=O)=O)cnn3c2)C[C@H]1N(C)C | -1.352 |
| c1cnn(CC2CCCN2Cc2ccc(-n3cccn3)cc2)c1 (stereo not drawn) | 123 |
| CCN(Cc1ccncc1)C(=O)c1cn(CC2CCCNC2)nn1 (stereo not drawn) | -3.068 |
| Cc1cnn(CC(=O)N2CCC3(CCC(=O)N(CCCO)C3)CC2)c1 | -87.52 |
| CC(C)OC(=O)N1CCCC(c2nccn2Cc2ccncc2)C1 (stereo not drawn) | -3.54 |
| Nc1ncnc2nc(C3CCN(C(=O)Cc4ccc(F)cc4)C3)ccc12 (stereo not drawn) | 118.1 |
| O=C1O[C@@H]2CN(c3cnccn3)C[C@@H]2N1CCCc1ccc(F)cc1 | 20.37 |
| COCc1cnc2n1CCN(C(=O)C1=CCCCC1)C2C (stereo not drawn) | 2.775 |
| CCN(C)c1ccc(CNC(=O)c2ccc(NC(N)=O)cc2)cc1F | -59.71 |
| O=c1[nH]c(=O)n(CC(O)c2ccc(F)cc2F)cc1Cl (stereo not drawn) | -0.7239 |
| CCCc1cc(=O)n(CC(N)=O)c(-n2nc(C)cc2C)n1 | 12.11 |
| O=C(O)C(F)(F)F.O=C(c1ccco1)N1CCc2c(COCC3CC3)cncc2C1 | -15.15 |
| CS(=O)(=O)NC[C@]12COC[C@H]1CN(CCc1ccccc1)C2.O=C(O)C(F)(F)F | 1.225 |
| CCN1CCN(C)C(=O)C12CCN(Cc1ccsc1)CC2.O=C(O)C(F)(F)F | -27.74 |
| N#Cc1ccccc1OCCN1CCC(N2CCNC2=O)CC1 | -2.122 |
| COCc1cc(NCc2cc(F)ccc2F)n2nccc2n1 | 7.154 |
| COCCn1ccnc1C1CCCN(c2cnccn2)C1 (stereo not drawn) | -8.201 |
| CN(C)C(=O)N1CCN(C(=O)c2ccccc2)CC2(CNC(=O)C2)C1 (stereo not drawn) | 9.343 |
| CCN1CC2(CC1=O)CN(Cc1ccco1)CCN(C(=O)N(C)C)C2.O=C(O)C(F)(F)F (stereo not drawn) | 1.855 |
| O=C(COCC1CC1)Nc1ccn(Cc2cccc3cccnc23)n1 | -5.086 |
| COc1ncc(C2(O)CCN(Cc3ccccc3O)CC2)c(OC)n1 | -6.313 |
| COC(=O)CCC(=O)N1CCC2(CN(Cc3ccccc3)C2)C1 | 108.2 |
| NC(=O)C1(c2cnccn2)CCCN1Cc1ccccn1 (stereo not drawn) | 123 |
| CN(Cc1cc(C2CC2)[nH]n1)C(=O)c1cnn2ccn(C)c12 | 92.15 |
| Cc1c(C(=O)NS(=O)(=O)c2ccsc2)cnn1CC(C)C | 9.8 |
| CCCC(O)CN1CCC(=O)N(C)Cc2cc(F)ccc21 (stereo not drawn) | 92.66 |

| Structure (SMILES) | Percent Effect [%] |
| --- | --- |
| O=C(O)Cn1ccc(=O)c2ccc(Cl)cc21 | 126.4 |
| c1cc(CN2CCCC2c2noc(C3CC3)n2)on1 (stereo not drawn) | 95.79 |
| CCn1nnc2c1CCN(C(=O)c1ccc3c(c1)OCO3)C2COC (stereo not drawn) | -29.17 |
| Cc1nc2cc(C(=O)N3CCn4c(nnc4C4CC4)C3)ccc2s1 | 86.87 |
| Cc1ccc(-c2cc(C)nc(C3CCCN3S(C)(=O)=O)n2)cc1 (stereo not drawn) | 112.5 |
| CCN(CC)c1ccc2ccc(C(=O)N(CCOC)CCOC)cn12.O=C(O)C(F)(F)F | 4.611 |
| Cc1cc(C)n(C2CN(c3nc(N)nc4c3CCCC4)C2)n1 | 12.27 |
| COCCN1CCC(CNc2nc3ccccc3o2)CC1 | 8.013 |
| COc1cccnc1NC(=O)COc1c(C)cccc1C | -5.049 |
| CNc1cncc(C2CCCN2C(=O)Cn2c(=O)oc3ccccc32)n1 (stereo not drawn) | 88.17 |
| Cc1ccc(-c2nc(CN3CCc4nn(C)c(=O)cc4C3)co2)cc1 | -7.957 |
| CNc1snc(C)c1C(=O)NC(C)CC(=O)c1cccs1 (stereo not drawn) | 87.28 |
| Cc1ccccc1C(C)NC(=O)c1ccc(=O)n(C)c1 (stereo not drawn) | 28.6 |
| COCC(=O)Nc1cnc(N2CCCC2)nc1 | -4.633 |
| CN(CC1(O)CCCC1)C(=O)c1cccc(Nc2cnccn2)c1 | 136.4 |
| O=C(NCCc1nnc2n1CCC2)N1CCC2(CCCCC2)C1 | -5.882 |
| Cc1nc(N2CCCC2)nc(C)c1NC(=O)c1ccco1 | 8.53 |
| COC(=O)CCC(=O)Nc1ccc(Br)c(C)n1 | -4.996 |
| Cc1ccccc1S(=O)(=O)CCOC(C)C | -3.521 |
| CC(C)SCCNC(=O)c1cccc2ccnn12 | 5.28 |
| CC(C)c1nc2n(n1)CC(NCCc1cccs1)CC2 (stereo not drawn) | 0.7675 |
| NC(=O)CSCC(=O)NCC1CCCC1 | 107.6 |
| Cn1ncc(C(=O)N2CCCC(n3cccn3)C2)c1C1CC1 (stereo not drawn) | 3.227 |
| Cc1[nH]ncc1CCCNC(=O)Nc1ccc(S(C)(=O)=O)nc1 | 0.4286 |
| Cc1nc2c(c(N(C)C)n1)CCN(C(=O)c1ccc(N)nc1)C2 | 84.83 |
| O=S(=O)(N1CCCCCC1)N1CCc2sccc2C1 | 4.086 |

| Structure (SMILES) | Percent Effect [%] |
| --- | --- |
| Cc1cc(S(=O)(=O)NCC(C)(O)CN(C)C)c(F)cc1F (stereo not drawn) | 86.13 |
| O=C1N(CC2CC2)C2(CCSCC2)NC12CCCC2 | -1.128 |
| COc1ccc(CN2CCC(CO)(Cc3ccc(Cl)cc3)CC2)c(O)c1 | -0.5928 |
| COCCN1C(=O)CO[C@H]2CN(CCCc3ccccc3)C[C@H]21 | -4.545 |
| Cc1nc(CN2CCCC2c2ccsc2)nc2ccccc12 (stereo not drawn) | 1.892 |
| O=C1NCCCc2[nH]c(-c3nc(C4CC4)no3)nc21 | -6.286 |
| CCS(=O)(=O)N1CCC2(CC1)CC(COC)N(c1ncccn1)C2.O=C(O)C(F)(F)F (stereo not drawn) | -2.955 |
| CCNC(=O)N1C[C@@H]2OCC(=O)N(CC3CCCCC3)[C@@H]2C1 | -5.369 |
| N#CCCN(Cc1ccccn1)C(=O)Nc1cccc(F)c1 | 3.903 |
| CNC(=O)c1ccccc1-c1ccc(S(C)(=O)=O)cc1 | 101.9 |
| CCN(C)CC(C)Cn1cnc(-c2ccccc2)c1-c1cncn1CC (stereo not drawn) | 1.36 |
| O=C1N(Cc2cccc(F)c2F)CCCC1(O)CNCC1CCCCC1 (stereo not drawn) | -14.65 |
| Cc1cc(=O)n2ncnc2n1CC(O)c1cc(Cl)ccc1Cl (stereo not drawn) | -47.28 |
| CC(C)CN1C[C@@H]2CN(c3cnccn3)C[C@@H]2C1=O | -19.41 |
| CN1CCN(C)C2(CCN(Cc3ccsc3)CC2)C1=O.O=C(O)C(F)(F)F | 105.2 |
| CCC(C)N(Cc1c[nH]c(C)n1)Cc1ccccc1Cl (stereo not drawn) | 9.271 |
| CNc1oc(-c2cc(S(=O)(=O)N3CCCCCC3)c(C)o2)nc1C#N | 9.909 |
| CC(C)N1CCC(CC(=O)N2CCN(Cc3nccn3C)CC2)CC1 | 103.8 |
| Cc1nc(CN2CCC(NS(C)(=O)=O)CC2)co1 | -13.72 |
| CCN(C(=O)CN1CCCC1c1ccc(OC)cc1)c1ccccc1 (stereo not drawn) | 3.138 |
| CN1CCN(C(=O)c2ccc(Cn3cc(Br)cn3)cc2)CC1 | -6.635 |
| Nc1ncccc1CN1CCCn2nc(CCC(=O)NC3CC3)cc2C1 | 172.9 |
| Cc1ccc(-c2nc(CN3CCn4c(C)nnc4C3)cs2)o1 | 51.15 |
| Cc1nccnc1CN1CCC2(CCCN(C3CCOCC3)C2=O)C1 (stereo not drawn) | 1.539 |
| Cc1cc(C(=O)N2CCC3(CC2)CC(c2cccnc2)C(=O)N3C)no1.O=C(O)C(F)(F)F (stereo not drawn) | 1.086 |
